PubChem BioAssay (NCI)
About 79,000 compounds went through this panel and 15% of them were active in at least one assay; those are over-represented in the sample as a whole. Unmarked numbers belong to inactive results. Calls of active or inactive are those of the source. Rule as the data show it: active = growth inhibition above about 70%; inactive = the rest.

Experiments:
[1] = NCI Yeast Anticancer Drug Screen. Data for the rad50 strain (AID 155);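 also: 0% = growth of vehicle-only cultures of the same strain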; conditions: S. cerevisiae rad50 strain growth inhibition; at 50.0 µM; hits give high values
Outline: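 Genetically altered yeast (DNA repair pathway); compound treatment; growth inhibition vs vehicle ctrl.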

[2] = NCI Yeast Anticancer Drug Screen. Data for the mec2-1 strain (AID 157); conditions: S. cerevisiae mec2-1 strain, at 50.0 µM, hits give high values
Outline: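 Compounds were applied to mec2-1 yeast cells. Their growth was then compared with that of vehicle-treated cultures to give growth inhibition.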

[3] = NCI Yeast Anticancer Drug Screen. Data for the sgs1 mgt1 strain (AID 161);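 also: 0% = growth of cultures given vehicle only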; conditions: S. cerevisiae sgs1 mgt1 strain, at 50.0 µM, hits give high values
Outline: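 This yeast growth screen uses a strain with defined DNA-repair lesions; compound-treated growth is compared with vehicle-treated growth.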

[4] = NCI Yeast Anticancer Drug Screen. Data for the cln2 rad14 strain (AID 165);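 also: 0% = growth equal to vehicle treated cultures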; conditions: S. cerevisiae cln2 rad14 strain, at 50.0 µM, hits give high values
Outline: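 Strain: cln2 rad14 yeast, altered in cell cycle control and DNA damage repair. Read-out: growth inhibition vs vehicle.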

[5] = NCI Yeast Anticancer Drug Screen. Data for the bub3 strain (AID 167); conditions: S. cerevisiae bub3 mutant strain, at 50.0 µM, hits give high values
Outline: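 Yeast carrying a defined mutation is treated with each compound, and growth is compared with that of vehicle-exposed cells to give inhibition.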

[6] = NCI Yeast Anticancer Drug Screen. Data for the mlh1 rad18 strain (AID 175); conditions: S. cerevisiae mlh1 rad18 strain growth inhibition; at 50.0 µM; hits give high values
Outline: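 A repair-deficient yeast strain is exposed to test compound, and growth is scored relative to vehicle-treated controls.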

Row | Structure (SMILES) | growth inhibition [1] | growth inhibition [2] [%] | growth inhibition [3] | growth inhibition [4] | growth inhibition [5] | growth inhibition [6]
1 | NCCN1CCOCC1 | 7.95% | -3 | -11.9% | 3.45% | -5.25% | 7.8%
2 | Cc1ccc2c(c1)[nH]c1ccccc12 | 15.3% | 13.7 | 26.2% | -14.2% | 22.6% | 23.9%
3 | C=CCSc1ncnc2nc[nH]c12 | 7.9% | -1.3 | 1.55% | -3.15% | -0.45% | 9.1%
4 | Cn1c(N)c2c(=O)n(C)c3c(c2c(C#N)c1=O)CCSc1ccccc1-3 | -4.4% | -6.35 | 0.25% | -36.5% | -5.2% | -1.9%
5 | C[N+](C)(C)CCc1ccccc1 | 1.9% | -3.15 | -0.85% | -26.4% | -12.9% | 16.1%
6 | CCn1c(C)nc([N+](=O)[O-])c1Sc1ncc[nH]1 | -7.8% | 0.7 | -11.4% | 27.8% | 10.2% | -3.35%
7 | O=C(CCC1CCCCC1)OC1CCCC1 | 12% | -4.45 | -2.7% | -5.1% | -2.3% | 24.3%
8 | CCCC(=O)OCC1OC2OC(C)(C)OC2C2OC(C)(C)OC12 (stereo not drawn) | -4.45% | -2.55 | 10.8% | 8.55% | 15.8% | -6.25%
9 | Cc1nc2[nH]cc(-c3ccccc3)c2c(=N)n1-c1ccc(F)cc1 | -7.45% | 0.8 | -11.2% | -23.1% | -7.6% | 0.55%
10 | Nc1ccc(O)c(C(=O)O)c1 | 24.1% | 11.2 | 11.2% | 0.8% | 1.35% | 26.6%
11 | O=C1CC(c2ccccc2)=NN1c1ccccc1 | -8.3% | -25.4 | -5.55% | 9.5% | -23.8% | 18.6%
12 | O=C1c2ccccc2-c2nc(-c3cccnc3)cc3c2c1nc1ccccc13 | 32.7% | 24.4 | 34.4% | 23% | 24.7% | 39%
13 | C/C(C(=O)O)=C(\C)c1ccccc1 | -0.7% | -0.75 | -0.9% | -15.6% | 2.1% | 5.2%
14 | O=C1CCCCC1CO (stereo not drawn) | -0.1% | 1.5 | -0.65% | -5.5% | 1.4% | 2.3%
15 | O=C(CC(C(=O)c1ccsc1)c1cccs1)c1cccs1 (stereo not drawn) | 50.9% | 14.2 | 57.3% | 36.4% | 59.6% | 33.8%
16 | CC1=C(OCCCl)C2CC1C1C(=O)N(c3ccccc3)C(=O)C21 (stereo not drawn) | -9.95% | -29.1 | -1.85% | -0.4% | -4.9% | -4.75%
17 | CCCc1nc(NC#N)nc(C(=O)NC23CC4CC(CC(C4)C2)C3)c1C | -8.2% | -13.2 | 7.4% | 8.4% | -7.2% | -9.35%
18 | COc1cc(/C=C/C(=O)c2ccccc2O)cc(OC)c1OC | -1% | -17.1 | 16.4% | -6.35% | -9.15% | 13.8%
19 | O=C(NC(=O)c1c(F)cccc1F)Nc1ccc(C(O)(C(F)(F)F)C(F)(F)F)cc1 | -33.2% | 14.5 | 10.2% | 24.1% | 6% | 3.55%

Row | Structure (SMILES) | growth inhibition [1] | growth inhibition [2] [%] | growth inhibition [3] | growth inhibition [4] | growth inhibition [5] | growth inhibition [6]
20 | O=C(c1ccncc1)c1c(Cc2ccccc2)ccc2ccccc12 | -0.3% | -0.65 | -9.25% | -4% | 5.45% | -1.35%
21 | O=C(O)CCc1ccc2c(c1)C(=O)CC2 | -35% | -27.9 | -23.2% | -16.1% | -3.95% | -37.4%
22 | CS/C(=C\c1ccc(C(=O)c2ccc(C)cc2)n1C)S(C)=O (stereo not drawn) | 16.6% | 15.2 | 42.4% | 11.1% | -0.7% | 35.5%
23 | O=c1c2c(no[n+]2[O-])c2ccccc2n1-c1ccccc1 | 96.7% (active) | 66 | 92.4% (active) | 86% (active) | 97.2% (active) | 96% (active)
24 | COCC1OC(n2cc(C)c(=O)n(C)c2=O)CC1OC (stereo not drawn) | 1.2% | 7.2 | 19.9% | -7.15% | 24.4% | 8%
25 | O=C(OCCN=c1c2ccccc2ccc2ccccc12)c1cc([N+](=O)[O-])cc([N+](=O)[O-])c1 | 13.1% | 4.75 | 34.3% | 21% | 13.6% | 39.8%
26 | O=S1(=O)C2CCCCCC2(N2CCOCC2)C1C1CCCCC1 (stereo not drawn) | 16.7% | 22.4 | -0.45% | 25.4% | 6% | 15.1%
27 | N=C(N=C(N)N)N1CCOCC1 | 8.95% | 20.1 | 9.75% | 32.7% | 30.1% | -0.55%
28 | CN(C)CC(=O)N1CCc2c([nH]c3ccccc23)C1c1cccnc1 (stereo not drawn) | -44.9% | -10.2 | 3.6% | -3.1% | -15.3% | -16.9%
29 | O=[N+]([O-])c1ccc(C(O)(C#CCN2CCCC2)c2ccccc2)cc1 (stereo not drawn) | 20.5% | 11.9 | -24.1% | 10.2% | 3.5% | 12.7%
30 | CCOC(=O)c1ccc(N2C(=S)N(C(=O)c3ccccc3)C(=Nc3ccccc3)C2=Nc2ccccc2)cc1 | 11.2% | 3.15 | 5.25% | 1.35% | 3.85% | -37.4%
31 | Nc1ccc(Cl)cc1C(=O)N1CCN(c2ccc([N+](=O)[O-])cn2)CC1 | 33.5% | 16.2 | 51.4% | 36.1% | 42.9% | 18.8%
32 | CNCC1OC(OC)C2OC(C)(C)OC12 (stereo not drawn) | -5.05% | 5.1 | 8.15% | -25.5% | -21.1% | 5.05%
33 | CN(C)/N=C1/CCCCC1C(O)(c1ccccc1)c1ccccc1 (stereo not drawn) | -20.7% | -19.8 | -15.4% | -73.3% | -58.8% | -10.7%
34 | CC1OC(c2ccccc2Cl)OC1C (stereo not drawn) | 1% | -2.75 | -9.7% | -8.5% | -3.05% | -11.7%
35 | CC(=O)Nc1ccc([N+](=O)[O-])cc1Cl | 27.6% | 16.9 | 16.8% | -3.15% | 5.1% | 26.4%
36 | COC(=O)CCC(=O)c1ccc2c(c1)CCC2 | -3.25% | -26.2 | 17.2% | 3% | 33.5% | 7.65%
37 | CCOC(=O)C(C(=O)c1cccnc1)C(C(=O)OCC)C(=O)c1cccnc1 (stereo not drawn) | 5.1% | 20.9 | 6% | 20.4% | 12.1% | 5.55%
38 | COC(=O)CCC(=O)c1ccc2c(c1)CC1(C2)Cc2ccc3c(c2C1)CCCC3=O (stereo not drawn) | -10.9% | -27.1 | -14.1% | 5.9% | -13.6% | -4.25%
